“And” between values parts separate entries of the source, which are not always exact repeats. Equal entries are not always repeated. Inconclusive results are not listed. The source made the active and inactive calls. Unless noted, cut-off not given; nearly all actives show AC50 up to about 26 µM.

The values below come from PubChem BioAssay.

The nature of experiment [1]: kinase inhibitors against Plasmodium liver-stage infection, cell-based, known kinase inhibitor set, luminescence, hepatoma host viability (AID 624392; call rule not given here;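 further: infected cells incubated roughly two days before readout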). The conditions noted are these: Plasmodium liver stage in hepatoma cells, luciferase luminescence, concentration not given here; liver cell % of control: measured here: host liver cell viability; parasite % of control: stronger effect = lower value.

A short description of experiment [2]: viability loss in pontine glioma line – cell-based, SU-DIPG-XXV, MIPE5.0, CellTiter-Glo, qHTS, dose response (AID 1347065).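 Further: cells exposed to compound for 48 hours before ATP readout.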 The conditions noted are these: CellTiter-Glo ATP luminescence. Background: Cellular ATP, detected with luciferase, serves as a proxy for viable cell number.
Experiment [3] is described as follows: SU-DIPG-VI glioma cell viability, MIPE4.0 library, CellTiter-Glo luminescence, qHTS (AID 1347066; cut-off not given, nearly all actives have AC50 up to about 30 µM;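 further: cells exposed to compound for 48 hours before readout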). Conditions: CellTiter-Glo ATP luminescence.
Experiment [4] is described as follows: growth inhibition of DIPG glioma cells, dose response, cell-based, SU-DIPG-XIII, MIPE5.0, CellTiter-Glo, qHTS (AID 1347064; cut-off not given, nearly all actives have AC50 up to about 23 µM). The conditions noted are these: SU-DIPG-XIII viability, CellTiter-Glo ATP luminescence.
Experiment [5] can be described thus: JHH-DIPG-1 glioma cell viability, MIPE5.0 library, CellTiter-Glo luminescence, qHTS (AID 1347067).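 Further: cells exposed to compound for 48 hours before readout.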 The conditions noted are these: JHH-DIPG-1 glioma viability, CellTiter-Glo ATP luminescence.
Experiment [6] is described as follows: SU-DIPG-XXV glioma cell viability, MIPE5.0 library, qHTS (AID 1347068; cut-off not given, nearly all actives have IC50 up to about 30 µM;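 on IC50: cells exposed to compound for 48 hours before viability readout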). Background: qHTS replaces the single test concentration by a dilution series.

`CN(C)CCOc1cc(-c2cn[nH]c2)ccc1NC(=O)C1COc2ccccc2O1` (stereo not drawn): in experiment [1], the liver cell % of control is 74.6% and 79.4% and 100%; the parasite % of control was 63.3% (inactive) and 69.1% (inactive) and 49.5% (inactive). The AC50 – broadly, the midpoint of the concentration-response curve, whichever way the signal moves – in experiment [2] was 7.42 µM (active). Also, in experiment [3], the compound was classed as inactive.

With `C[C@H](Nc1ncnc2nc[nH]c12)c1cc2ccc(F)cc2nc1-c1ccccn1`, the outcome in experiment [4], in experiment [5] and in experiment [6] was inactive.

As for `O=C(c1c(F)ccc(NS(=O)(=O)N2CC[C@@H](F)C2)c1F)c1c[nH]c2ncc(-c3cnc(C4CC4)nc3)cc12`, the AC50 in experiment [2] was 10.5 µM (active).

As to `Nc1nccc(-c2c(-c3ccc(F)cc3)ncn2C2CCN(Cc3ccon3)CC2)n1`, the result in experiment [2], in experiment [5] and in experiment [6] was inactive.

Regarding `CC(C)(O)CNc1nc(Nc2ccnc(C(F)(F)F)c2)nc(-c2cccc(C(F)(F)F)n2)n1`, in experiment [2], the half-maximal activity concentration (AC50) is 14.8 µM (active). The call in experiment [6] was inactive.

As for `O=C1Nc2nc(-c3c(O)cccc3OCC3CC3)cc([C@@H]3CCCNC3)c2CO1`, the AC50 in experiment [2] was 18.6 µM (active); in experiment [5] it was 26.3 µM (active). Also, the IC50 (as a rule, the midpoint of a concentration-inhibition curve) in experiment [6] is 13.2 µM (active).

As to `CC1CCC(n2c3cnccc3c3cnc(Nc4ccc5c(n4)CCN(C(=O)CO)C5)nc32)CC1` (stereo not drawn), the call in experiment [2], in experiment [5] and in experiment [6] was inactive.

On to `Cc1ccc(-c2ccc(C)cn2)nc1`, for which the compound was classed as inactive in experiment [2], in experiment [5] and in experiment [6].

`Cn1cc(-c2cc(Oc3cc(F)c(NC(=O)C4(C(=O)Nc5ccccc5)CC4)cc3F)ccn2)cn1`: the AC50 is 16.6 µM (active) in experiment [2] and 18.6 µM (active) in experiment [5].

Regarding `CCC(CC)C(c1ccc(Nc2nc3ccccc3s2)cc1)n1cncn1` (stereo not drawn), the AC50 in experiment [2] is 18.6 µM (active). Moreover, the half-inhibitory concentration (IC50) in experiment [6] is 20.9 µM (active).

Turning to `COc1ccc(CNC(=O)c2cc(-c3cncc(Cl)c3)cnc2-c2ccccn2)nc1OC`, the compound was classed as inactive in experiment [2], in experiment [5] and in experiment [6].

Turning to `CCc1cc2c(cc1N1CCC(N3CCOCC3)CC1)C(C)(C)c1[nH]c3cc(C#N)ccc3c1C2=O`, the half-maximal activity concentration (AC50) in experiment [2] is 2.04 µM (active). Besides, in experiment [6], the outcome was inactive.

Regarding `CNC(=O)Cn1cc(-c2ccc3c(c2)C(F)CC32NC(=O)N(CC(=O)N(Cc3ccc(F)cc3)C(C)C(F)(F)F)C2=O)cn1` (stereo not drawn), the compound was called inactive in experiment [2], in experiment [5] and in experiment [6].

As to `Cn1ncc2cc(-c3cnc(N)c(Cl)c3N3CCC4(CCNC4=O)CC3)ccc21`, the AC50 in experiment [2] is 20.9 µM (active). Moreover, the result in experiment [5] was inactive.

For `C[C@@H]1CC2C3C[C@H](F)C4=CC(=O)C=C[C@]4(C)[C@@]3(F)[C@@H](O)C[C@]2(C)[C@@]1(OC(=O)c1ccco1)C(=O)SCF` (stereo partly drawn), the AC50 in experiment [2] was 20.9 µM (active). Also, in experiment [6], the result was inactive.
